From PubChem BioAssay AID588692 (Broad Institute, 2011)
In all, about 360,000 compounds went through this assay and about 830 (0.23%) were called active. This excerpt belongs to a sample that is enriched for actives. Unmarked numbers belong to inactive results.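 How the source made its calls: active means mean luciferase reporter signal, scaled so untreated is 0 and the glycosylation-blocking control 100, at or above a set limit in every replicate; inconclusive means mean reaches the limit but not every replicate does; inactive means mean below the limit.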

assay: D54 reporter luminescence gain compounds – D54 ERlucT cells, set 2, N-linked glycosylation inhibitor project, primary screen (AID 588692); details: D54 ERlucT glycosylation luciferase reporter, 24 h; at 12.5 µM; active compounds read high; percent of 100 nM tunicamycin response;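 further: luciferase carries N-glycosylation sites so blocking glycosylation raises the light; 0% = median of neutral control wells and 100% = median of 100 nM tunicamycin wells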

Compound | reporter increase
Cn1cnc2c1c(=O)n(Cc1ccccc1C#N)c(=O)n2C | 1.69%
Nc1ccc(C(=O)Nc2ccccc2N)cc1 | 69.6% (active)
O=C(OC(C(=O)NC1CCCC1)c1ccc(F)cc1)c1ccno1 (stereo unspecified) | 3.11%
Cc1ccc2nc(SCc3nnc(-c4ccccc4[N+](=O)[O-])o3)c(C#N)cc2c1 | 35.7% (active)
CC(C)CCNC(=O)Cn1c(=O)oc2cc(S(=O)(=O)N3CC(C)CC(C)C3)ccc21 (stereo unspecified) | 114% (active)
C[C@@H]1CN([C@@H](C)CO)C(=O)c2cc(Br)cnc2O[C@@H]1CN(C)C(=O)C1CCCCC1 | -0.264%
O=C(O)CSCC(=O)Nc1ccc(C(F)(F)F)cc1 | 1.33%
CCN(CC)CCNCC(=O)Nc1ccc(Oc2ccccc2)cc1 | 0.423%
CC[C@H]1OC(=O)[C@H](C)[C@@H](O[C@H]2C[C@@](C)(OC)[C@@H](O)[C@H](C)O2)[C@H](C)[C@@H](O[C@@H]2O[C@H](C)C[C@H](N(C)C)[C@H]2O)[C@](C)(O)C[C@@H](C)[C@@H]2N[C@@H](COCCOC)O[C@H]([C@H]2C)[C@]1(C)O | 0.0685%
Cc1cc(C)c2nc(SCC(=O)N(C)C3CCS(=O)(=O)C3)cc(C)c2c1 (stereo unspecified) | -2.35%
Cc1cccc(C(=O)Nc2ccc(C(=O)/C=C/c3cccs3)cc2)c1 | -1.77%
CC1CCCCN1C(=O)Cn1c(=O)oc2cc(S(=O)(=O)N3CCCCC3)ccc21 (stereo unspecified) | -0.145%
O=C(Nc1ccccc1F)c1ccc(S(=O)(=O)N2CCCCCC2)cc1 | -0.684%
CC12CN(Cc3ccccc3)CC(C)(CN(Cc3ccccc3)C1)C2=NO | -0.263%
CN(NC(=O)C1CC(=O)N(c2ccccc2)C1)C1=NS(=O)(=O)c2ccccc21 (stereo unspecified) | 1.73%
CC(=O)NC(c1ccccc1)c1nc(-c2ccccc2C)cs1 (stereo unspecified) | 11.9%
